# Bioassay records from PubChem.
# Only some compounds are listed: those with a hit (about 8.5% of all), similar ones and a draw of the others.
# ALDH1A1 block: ALDH1A1 (human) enzyme inhibition. Purified ALDH1A1, NADH fluorescence, propionaldehyde substrate. P00352. Potency, µM (top dose mostly 75.3 µM), without a hit: at the top dose activity, negative = inhibition, usual class: inhibitors. 7.3% of 220,000 active;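 note: potency is the fitted concentration of half-maximal effect; plate controls were no enzyme wells and a reference inhibitor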
# Sfp PPTase inh: blocks B. subtilis Sfp PPTase activity | Q9F4F7 | Biochemical Sfp PPTase activity, qHTS | Potency, µM, without a hit: largest response in the series, negative = inhibition, actives largely listed as inhibitors | 3.5% of 310,000 active | AID 1490; active = well fitted curve in the direction sought with a large enough effect; inconclusive = small, poorly fitted or top-dose-only effect, or another doubt; inactive = no such curve, though single readings can be large; an effect the other way counts as inactive or inconclusive;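 note: the enzyme is Sfp with the accession as filed and its product quenches rhodamine fluorescence; potency is the fitted concentration of half-maximal effect; 0% = enzyme reaction without inhibitor and -100% = no enzyme wells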
#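 Compounds were incubated with enzyme (final 15 nM) for 15 min at room temperature before substrate addition started the reaction. Fluorescence at 525 nm excitation, 598 nm emission was recorded immediately and after 30 minutes.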
# NPSR antagonist: blocks cAMP signaling of the human neuropeptide S receptor; Q6W5P4; CHO-NPSR cells, cAMP TR-FRET, antagonist mode; Potency, µM (titrated, usually from 38.3 µM), for the others: at the top dose activity change, negative = inhibition, most hits filed as inhibitors; 1% of 220,000 active; active = well fitted curve in the direction sought with a large enough effect; inconclusive = small, poorly fitted or top-dose-only effect, or another doubt; inactive = no such curve, though single readings can be large; an effect the other way counts as inactive or inconclusive; note: potency is the fitted concentration of half-maximal effect; nearly all actives have a fitted effect of over 50% in size
# Target sequence (Q6W5P4 whole entry, looked up): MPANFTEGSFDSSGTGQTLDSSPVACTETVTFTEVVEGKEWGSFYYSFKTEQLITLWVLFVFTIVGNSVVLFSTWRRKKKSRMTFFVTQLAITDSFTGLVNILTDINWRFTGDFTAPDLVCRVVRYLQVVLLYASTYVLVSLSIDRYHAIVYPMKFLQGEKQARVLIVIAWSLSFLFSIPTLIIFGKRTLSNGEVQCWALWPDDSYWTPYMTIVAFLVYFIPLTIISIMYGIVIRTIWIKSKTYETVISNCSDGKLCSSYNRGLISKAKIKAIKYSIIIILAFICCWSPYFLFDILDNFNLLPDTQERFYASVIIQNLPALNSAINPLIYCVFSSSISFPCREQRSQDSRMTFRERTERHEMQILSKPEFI
# JMJD2E inh: JMJD2E (human) inhibition; AID 2147; Potency, µM (highest dose often 57.1 µM), inactives show top-dose activity change, negative = inhibition, usual class: inhibitors; 1.6% of 230,000 active; JMJD2E catalytic domain, FDH-coupled NADH fluorescence (FDH is formaldehyde dehydrogenase);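 note: potency is the fitted concentration of half-maximal effect; 0% = wells with enzyme and -100% = buffer wells without enzyme; nearly all actives have a fitted effect of over 50% in size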
# Target sequence (B2RXH2 1-337 limits assumed): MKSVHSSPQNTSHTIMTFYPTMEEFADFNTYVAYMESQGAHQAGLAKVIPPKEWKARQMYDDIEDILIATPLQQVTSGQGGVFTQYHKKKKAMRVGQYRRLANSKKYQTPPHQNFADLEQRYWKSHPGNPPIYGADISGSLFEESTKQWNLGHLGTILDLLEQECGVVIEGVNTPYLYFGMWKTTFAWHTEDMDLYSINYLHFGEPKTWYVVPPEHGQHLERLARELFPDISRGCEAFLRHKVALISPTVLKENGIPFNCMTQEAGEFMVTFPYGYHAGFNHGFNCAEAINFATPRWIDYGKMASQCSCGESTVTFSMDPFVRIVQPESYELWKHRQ
# FBPA coupling cs: coupling enzyme interference in Giardia aldolase counter-screen; coupling enzyme system counterscreen, AmpLite Red fluorescence; activity change, negative = inhibition, % at 58.2 µM, hits read low; 0.67% of 290,000 active; AID 2472; in the data active = activity change below about -30%
#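 Fluorescence at 525 nm excitation and 598 nm emission measured inhibition of the coupled detection system without aldolase. Compounds (at 57.5 uM final) were preincubated 10 min at room temperature with coupling enzyme reagent before a 20 min substrate/AmpLite Red step.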
# RGS12 GoLoco inh: inhibitors of human Gai1-RGS12 GoLoco interaction (red fluorophore); Potency, µM (doses to about 61.6 µM), without a hit: at the highest dose activity, negative = inhibition, most hits filed as inhibitors; P63096; 0.44% of 230,000 active; Gai1:RGS12 GoLoco peptide FP, rhodamine, 10 min; active = well fitted inhibition curve with a large enough effect, not every such curve was filed as active; inactive = no such curve, though single readings can be large or run the other way; note: potency is the fitted concentration of half-maximal effect; nearly all actives have a fitted effect of over 30% in size
# Numbers without * were called inactive; ? = inconclusive; . = no result shown; [ ] = another dose, or the depositor's remark. Unless noted, calls come from the whole dose curve; as a rule, active = well fitted inhibition curve with a large enough effect (not every such curve was filed as active); inconclusive = small, poorly fitted or top-dose-only effect, or another doubt; inactive = no such curve, though single readings can be large or run the other way. Unless noted, % is set by controls: 0 for no effect and ±100 for the full control effect.
SMILES,ALDH1A1 block,Sfp PPTase inh,NPSR antagonist,JMJD2E inh,FBPA coupling cs,RGS12 GoLoco inh
O=[N+]([O-])c1ccc(Sc2nnnn2-c2ccccc2)nc1,22µM*,14%,14%,3%,1,9%
CC1=Nc2ccccc2N=C(NC(=O)CSc2nnnn2-c2ccccc2)C1c1ccccc1 (configuration not stated),4.5µM*,-13%,?,4%,2,10%
CCCCOC(=O)CSC1=C(C#N)C(c2cccnc2)C(C(=O)OCC)=C(c2ccccc2)N1 (configuration not stated),11%,10%,?,-11%,-3,1%
CCCCN1Cc2c(nc3cc(-c4ccco4)[nH]n3c2=O)C1=O,?,10µM*,38%,?,6,-26%
COC(=O)c1cc(NCc2cccs2)ccc1N1CCOCC1,18µM*,-22%,0%[46.1 µM],-22%,-15,3%
COC(=O)CNC(=O)[C@@]1(C)C=C[C@@H](Cc2ccccc2)N1C(C)=O,22µM*,14%,.,-11%,0,3%
Cc1cc(NC(=O)c2ccc3c(c2)C(=O)N(C2CCCCC2)C3=O)no1,0%,11%,-5%[46.1 µM],6%,1,0%
COC(=O)CSc1nc2ccc(C)cc2cc1C#N,4%,-8%,-24%,?,-3,8%
CC1(C)N=C(N)N=C(N)N1CCCCc1ccccc1,-9%[13.5 µM],.,.,.,.,-1%[14.2 µM]
COc1ccc(NCC(O)Cn2c(C)c(C)c3ccccc32)cc1 (configuration not stated),?,5%,21%,-2%,-6,8%
O=C(O)c1ccc(-c2cccc([N+](=O)[O-])c2)o1,.,50µM*,19%,-1%,7,-8%
FC(F)(F)C(Oc1nc(NC2CCCCC2)nc(N2CCOCC2)n1)C(F)(F)F,-1%,24%,10µM*,1%,-9,2%
O=C(CN(C(=O)c1cc2c(s1)CCC2)C1CCCC1)NCc1cccs1,16µM*,18%,-25%[46.1 µM],5%,2,2%
Cc1ccc(NC(=O)CSCc2ccco2)cc1,22µM*,-2%,3%,-4%,-1,-4%
O=C(N/N=C/c1coc2ccccc2c1=O)c1ccccc1Br,4.5µM*,14%,3%,5%,-1,9%
COC(=O)c1c(NC(=O)CSc2nc3ccccc3c(=O)n2-c2ccccc2)sc(C)c1C,22%,-8%,-12%,-10%,1,0%
Cc1ccccc1S(=O)(=O)Cc1ccc(C(=O)NC(C)c2ccc3c(c2)OCCO3)o1 (configuration not stated),14µM*,-10%,6%[46.1 µM],-4%,-2,-4%
COc1ccccc1/C=C1/SC(=O)N(CCC(=O)Nc2ccc(S(=O)(=O)Nc3nccs3)cc2)C1=O,25µM*,7%,11%,?,3,8%
Cn1cccc1Cc1nnc(SCC(=O)NC2CCCCC2)n1-c1ccc(F)cc1,20µM*,-19%,4%[46.1 µM],?,2,-5%
CCCCc1ccc(N2C(=O)[C@@H]3C(CC(N)=O)NC4(C(=O)Nc5ccc(F)cc54)[C@@H]3C2=O)cc1 (some centres not stated),14µM*,-18%,-11%[46.1 µM],0%,-1,-10%
CC1Sc2ccc(S(=O)(=O)CCC(=O)NCc3ccc(Cl)cc3)cc2NC1=O (configuration not stated),.,0%,.,.,.,.
O=C(c1ccc(Cl)cc1)c1c[nH]c(C(=O)NNc2ccccc2)c1,20µM*,25%,2%,-22%,5,5%
CSc1nnc(C2CCN(CC(=O)Nc3ccccc3N3CCOCC3)CC2)n1C,.,20%,.,.,1,.
Cc1ccccc1NCC(=O)c1ccc(Br)cc1,5%,45µM*,-10%[46.1 µM],?,5,-9%
Cc1ccc(OCC(=O)c2cc(C)c(C)cc2C)c([N+](=O)[O-])n1,3.5µM*,-21%,?,-28%,-5,21%
SMILES,ALDH1A1 block,Sfp PPTase inh,NPSR antagonist,JMJD2E inh,FBPA coupling cs,RGS12 GoLoco inh
O=C1C2CCCN2C(c2ccccc2)N1c1nccs1 (configuration not stated),0%,50µM*,6%[46.1 µM],0%,-2,-15%
COc1cc(/C=C/C(=O)N2CCCc3ccccc32)cc(OC)c1OC,14µM*,0%,3%,1%,12,5%
COc1ccc(S(=O)(=O)N2CCOC2CNC(=O)C(=O)NCc2ccccn2)cc1C (configuration not stated),.,14%,.,.,-3,.
CCCCC(CC)C1OCC(C[N+]2(C)CCOCC2)O1 (configuration not stated),0%,-24%,13%,-12%,2,10µM*
Cc1ccc(NS(=O)(=O)c2cccc(C(=O)NCC3(N(C)C)CCCCC3)c2)cc1,7%,-17%,10µM*,4%,1,3%
CCc1c(C)nc2ncnn2c1NCCc1ccc(Cl)cc1,?,13%,0%,2%,-3,9%
O=C(NCCO)c1ccc(Cl)cc1,-3%[13.5 µM],.,.,.,.,2%[14.2 µM]
Cc1nc(N)sc1-c1csc(NCc2ccccc2)n1,2.2µM*,40µM*,-12%[46.1 µM],?,-27,160%
Cc1cc(C(C)(C)C)cc(S(=O)(=O)NCC(=O)O)c1C,8.9µM*,13%,-4%[46.1 µM],6%,16,-14%
COc1ccc(N(CC(=O)Nc2ccc3c(c2)OCCO3)S(=O)(=O)c2cccnc2)cc1,14µM*,18%,-1%[46.1 µM],-5%,-3,8%
O=C1N(CCCCN2C(=O)C3(OCCO3)c3ccccc32)c2ccccc2C12OCCO2,2%,9%,-2%[46.1 µM],0%,-3,7%
O=C(N/N=C(\c1ccccc1)c1ccccn1)c1cccc([N+](=O)[O-])c1,18µM*,11%,-47%,-5%,1,5%
COc1ccccc1CNC(=O)Cc1ccc(Br)cc1,?,3%,40%,0%,-1,17%
CN(C)CCCn1c(=O)n(CCc2ccccc2)c(=O)c2c3c(sc21)CCCCC3,.,10%,-20%,4%,1,8%
CN(CCOC(=O)/C=C/c1ccco1)Cc1ccccc1,22µM*,20µM*,-21%,-26%,0,1%
O=C(CCc1ccccc1)OCC(=O)c1cccc([N+](=O)[O-])c1,?,4%,1%,-9%,1,8%
COc1cccc(C(=O)NC2CC3CCCC(C2)N3CC(=O)Nc2ccc(N(C)C)cc2)c1 (configuration not stated),?,4%,-17%[46.1 µM],6%,1,-4%
Cc1cccc(-n2ccc(=O)c(C(=O)Nc3ccc(S(=O)(=O)N4CCOCC4)cc3)n2)c1,.,0%,.,.,.,.
NC1=CC(=O)c2cccc3cccc1c23,1µM*,3.5µM*,-26%[46.1 µM],?,-34*,32µM*
Cc1cccc(NC(=S)NN2CCN(C)CC2)c1C,20%,-5%,7%[46.1 µM],15%,4,36%
CN(C)S(=O)(=O)c1ccc(C(=O)Nc2cc3c(cc2C(=O)O)OCCCO3)cc1,.,12%,.,.,10,.
CCc1cc(=O)oc2cc(C)c(CN3CCCC3)c(O)c12,?,89µM*,-27%[46.1 µM],25µM*,-2,.
N#C/C(=C\c1c(N2CCCCCC2)nc2ccccn2c1=O)C(=O)NCc1ccco1,13µM*,-7%,?,-12%,-2,-3%
